What was measured:
Assay in all cases: PBM binding z-score (relative to random genomic background probes); higher = stronger binding; sequences stand for … in GC…GCGATTGACAGCGTAGAATGAAGG
[1] = tested on: PPARg:RXRa DBDmut IVT, anti-RXR (DBD mutation: RXRa K156A/R161A, NR concentration 270 nM, RXRa partner concentration 90 nM)
Method in brief: (§1)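 Random background probes are the reference for binding z-scores. These scores derive from regression-normalized fluorescence on custom Agilent 4×180K protein-binding microarrays incubated 1 h with ligand-free nuclear receptor dimers. Binding was detected with antibodies against each partner (one per run).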

[2] = tested on: PPARg:RXRa IVT, anti-PPARg (NR concentration 270 nM, RXRa partner concentration 90 nM)
Method in brief: as §1

[3] = tested on: PPARg DBDmut:RXRa IVT, anti-PPARg (DBD mutation: PPARg1 K132A/R137A, NR concentration 270 nM, RXRa partner concentration 90 nM)
Method in brief: as §1

[4] = tested on: PPARg DBDmut IVT, anti-PPARg (DBD mutation: PPARg1 K132A/R137A, NR concentration 270 nM)
Method in brief: as §1

[5] = tested on: PPARg homodimer (NR concentration 180 nM)
Method in brief: as §1

[6] = tested on: PXR:RXRa (NR concentration 270 nM, RXRa partner concentration 90 nM)
Method in brief: as §1

[7] = tested on: PXR homodimer (NR concentration 270 nM)
Method in brief: as §1

[8] = tested on: RARa:RXR (NR concentration 270 nM, RXRa partner concentration 90 nM)
Method in brief: as §1

[9] = tested on: RARa homodimer (NR concentration 270 nM)
Method in brief: as §1

[10] = tested on: RARb:RXRa (NR concentration 270 nM, RXRa partner concentration 90 nM)
Method in brief: as §1

[11] = tested on: RARb homodimer (NR concentration 270 nM)
Method in brief: as §1

[12] = tested on: RARg:RXRa (NR concentration 270 nM, RXRa partner concentration 90 nM)
Method in brief: as §1

[13] = tested on: RARg homodimer (NR concentration 270 nM)
Method in brief: as §1

[14] = tested on: RXRa DBDmut IVT, anti-RXR (DBD mutation: RXRa K156A/R161A, NR concentration 90 nM)
Method in brief: as §1

[15] = tested on: RXRa homodimer (NR concentration 180 nM)
Method in brief: as §1

[16] = tested on: THRa:RXRa (NR concentration 90 nM, RXRa partner concentration 90 nM)
Method in brief: as §1

[17] = tested on: THRa homodimer (NR concentration 90 nM)
Method in brief: as §1

[18] = tested on: VDR homodimer (NR concentration 270 nM)
Method in brief: as §1

Row | Sequence | PBM binding z-score [1] | PBM binding z-score [2] | PBM binding z-score [3] | PBM binding z-score [4] | PBM binding z-score [5] | PBM binding z-score [6] | PBM binding z-score [7] | PBM binding z-score [8] | PBM binding z-score [9] | PBM binding z-score [10] | PBM binding z-score [11] | PBM binding z-score [12] | PBM binding z-score [13] | PBM binding z-score [14] | PBM binding z-score [15] | PBM binding z-score [16] | PBM binding z-score [17] | PBM binding z-score [18]
1 | TAGCATAGGTCATTCAGGGGCCAGTATAGAAAGC | 1.02 | 2.08 | 0.638 | 0.381 | 5.69 | 4.14 | 0.0442 | 5.79 | 1.25 | 4.4 | 3.72 | 7.38 | 5.09 | 1.83 | 5.02 | 3.87 | -0.317 | 0.876
2 | GGAACGAGGGCATTCGAGTTGATAACATGGCGAT | 2.75 | 2.1 | 0.243 | 0.0771 | 0.605 | 4.02 | 1.36 | 0.915 | -0.696 | 1.68 | 0.66 | 1.41 | 1.74 | 3.17 | 1.08 | 3.37 | -0.138 | 3.48
3 | GCATAAAGGTAATACAAGGTGAAAGTCCGATTGT | 0.839 | 1.67 | 0.773 | 0.759 | 0.757 | 1.42 | -0.0245 | 1.99 | 0.262 | 1.11 | 1.18 | 1.15 | 0.92 | 0.231 | 1.32 | 4.64 | 0.994 | 0.291
4 | CCAGACCGGTGAAAGGTAACTCAGTCTGGTACGC | -0.315 | 1.07 | -1.56 | -0.816 | 0.901 | 0.218 | -0.239 | 0.267 | -0.377 | 0.477 | 0.414 | 0.36 | -0.096 | -0.727 | 0.696 | 0.429 | -0.178 | -0.186
5 | CAAACTAGGTTACCGGAAGGTCAAAGTCCGCATG | 7.31 | 6.8 | 1.12 | 1.42 | 4.03 | 4.47 | 1.65 | 5.36 | 1.39 | 3.9 | 4.55 | 6.15 | 4.19 | 0.838 | 4.64 | 3.68 | 1.66 | 2.56
6 | ATCTCTAGATAAGACTCAGTTCAGTGAAGAACGC | -0.453 | -0.237 | -0.428 | 1.1 | -0.287 | 0.428 | 0.883 | -0.0778 | 0.631 | -0.306 | 0.0113 | -0.0447 | 0.323 | 0.327 | -0.154 | 0.116 | -0.107 | 1.02
7 | GGAACGAGGGCAAGTTGAGAGCAGAGTTTGATGG | 3.69 | 2.7 | 0.19 | -0.541 | 0.391 | 0.927 | 0.275 | 0.482 | -0.172 | 2.74 | 1.58 | 1.77 | 2.21 | 2.26 | 0.94 | 1.45 | 0.0177 | 1.66
8 | CCGACTGGGGCGAGGTTACCATAACGCACAGCCA | 0.314 | 0.726 | -1.05 | -1.46 | 0.254 | 0.372 | -0.517 | 1.1 | -0.00275 | 0.965 | 0.887 | 0.854 | 0.545 | -0.326 | 1.39 | 1.55 | 0.408 | 0.294
9 | TGAATGAGGCTATAAGATCAGGGAACGTTGCAAA | -0.531 | -0.142 | 0.314 | 0.0126 | -0.853 | -0.467 | -0.512 | -0.215 | -0.382 | -0.0944 | -0.742 | -0.102 | 0.256 | -1.09 | -0.0491 | -0.134 | -0.324 | -0.554
10 | AGTCAAAGTACATCTAGGTAACGTAAGATATGCT | 0.968 | 2.23 | 0.568 | 1.11 | -0.552 | -0.0859 | 0.334 | -0.223 | 0.0853 | 0.801 | -0.123 | 0.265 | 0.944 | 0.854 | 0.346 | 0.814 | -0.353 | 0.155
11 | CCGAGCAGGTTATGGGGCATTCAGGCAACGGTGA | 0.393 | 1.05 | -0.884 | -0.839 | 0.261 | -0.112 | -0.362 | 0.225 | -0.391 | 1.04 | 1.03 | 0.387 | 0.573 | -0.126 | 0.679 | 0.573 | 0.0585 | -0.392
12 | GGAACGAGGGCAAAGTTGATAGTATCTGTCGACG | 3.79 | 4.43 | 0.556 | -0.544 | 0.557 | 1.12 | 0.156 | 1.66 | -0.123 | 2.22 | 1.24 | 2.08 | 1.84 | 2.59 | 1.68 | 1.36 | 0.0529 | 1.64
13 | ACTAGCAGGCCAAGTTTGGGTCACCCAAACAAAG | 0.771 | 1.58 | -0.22 | -0.356 | 0.716 | 1.08 | -0.637 | 1.89 | -1.22 | 2.06 | 2.48 | 2.88 | 2.18 | -0.623 | 1.45 | 2.96 | 1.36 | 0.196
14 | AGAATGAGGTTATACGTAGATCAGGGACGAAAGT | 3.78 | 2.16 | 1.14 | 1.42 | 0.4 | 1.12 | 0.405 | 1.49 | 0.392 | 1.42 | 0.962 | 1.77 | 1.35 | 1.87 | 2.14 | 2.39 | 0.878 | 1.06
15 | TCTGCTAGGTCAGTTGGTCAGCTTACGAGCTGCC | 2.73 | 3.32 | 0.732 | -0.0451 | -0.25 | 0.13 | -0.847 | 0.661 | -0.758 | 3.36 | 2.7 | 2.62 | 3.97 | 0.621 | 0.757 | 1.26 | 0.376 | -0.597
